Test results from PubChem BioAssay (NCATS).
Results filed as inconclusive are left out. Values without a mark were called inactive. Calls of active or inactive are those of the source. The call rests on the fitted dose curve; in most records, active means well fitted inhibition curve with a large enough effect; inconclusive means small, poorly fitted or top-dose-only effect; inactive means no such curve, though single readings can be large or run the other way.
On the % scale 0 is the no-effect control and ±100 the full control effect; potency means the concentration at half of the fitted maximal effect.

The compounds below were run on Zika virus NS2B-NS3 protease (unlinked complex) (assay: Primary screen GU Rhodamine qHTS for Zika virus inhibitors: Unlinked NS2B-NS3 protease assay (AID 1347159; further: nearly all actives have a fitted effect of over 60% in size)). Settings: Recombinant ZIKV NS2B-NS3 protease, Rhodamine110 substrate fluorescence; series mostly up to 107 µM; activity change, negative = inhibition: at the top concentration.
Text: Avindra Nath, Ph.D., National Institute of Neurological Disorders and Stroke (NINDS), Bethesda, MD
Radhakrishnan Padmanabhan, Ph.D., Georgetown University (GU), Washington D.C.
Zika Virus causes congenital defects, including microcephaly and is associated with Guillain-Barre syndrome, eningoencephalitis and myelitis in infected adult. […] Using a target-based approach, we hope to establish a screening paradigm to uncover novel, cell-active NS2B-NS3 protease (Zika Virus) specific inhibitors from NCATS' collection of small molecules using qHTS.
Four assay panel was created to identify potential Zika Virus inhibitors. Namely, (1) GU unlinked NS2B-NS3 AMC tagged protease qHTS, (2) GU unlinked NS2B-NS3 Rhodamine tagged protease qHTS, (3) NINDS linked NS2B-NS3 AMC tagged protease qHTS, (4) NINDS linked NS2B-NS3 Rhodamine tagged protease qHTS. Active compounds were re-acquired and re-screened to confirm inhibition. Inhibitors were further screened against various confirmatory and counterscreens in dose response format.
Early Translation Branch (ETB)
National Center for Advancing Translational Sciences (NCATS), Rockville, MD
National Institute of Health (NIH), Bethesda, Maryland
Padmanabhan lab provided the NS2B hydrophilic domain and NS3 protease domain in a noncovalent complex used for the unlinked assay. Control compound aprotinin is obtained from Thermo Scientific (#78432; Waltham, Massachusetts). Rhodamine110 substrate ([N-Cbz]-Nle-Lys-Arg-Arg-Rhod110-Arg-Arg-Lys-Nle-[N-Cbz]) was purchased from either Genscript or Bachem.
1536-well Protease (Rhodamine110 Substrate) Assay:
Briefly, 3 microL of enzyme (25 nM final concentration), in assay buffer (10 mM Tris-HCl pH 8.0 with 0.01% Tween 20) were dispensed into a 1,536-well solid-bottom black plate (Greiner Bio One, Monroe, NC). Twenty-three nL of compounds (final concentration range 7.28 nM to 114 microM) or control Aprotinin (final concentration range 3.47 nM to 114 microM) were transferred via Wako Pin-tool (Wako Automation, Richmond, VA). Samples were incubated (room temperature, protected from light) for 15 minutes followed by a 1 microL Rhodamine110 substrate addition (1.5 microM final concentration). Plates were then immediately read on a ViewLux High-throughput CCD imager (PerkinElmer, Waltham, MA) equipped with FITC fluorescence optics (480(20) nm excitation, 540(25) nm emission), then incubated (room temperature, protected from light) for 15 minutes (~15% conversion). The change in fluorescence intensity over the 15-minute reaction period was normalized against no-inhibitor and no-enzyme controls and the resulting percent inhibition data were fitted to a 4-parameter Hill equation. Aprotinin was used as intraplate control.
With Nc1ccc(/C=C/C(=O)NCc2cc3cc(-c4ccc(C(=O)N5CCC(F)(F)CC5)cc4)cc(-c4ccc(F)cc4)c3o2)cn1 the “activity change, negative = inhibition” value was 46.8%. CC12CCC3c4ccc(O)cc4CCC3C1CC(OC1OC(C(=O)O)C(O)C(O)C1O)C2O (stereo not given) was tested, and the “activity change, negative = inhibition” value was -0.0249%. For NC(=O)C(CCC(F)(F)F)N(Cc1ccc(-c2ncon2)cc1F)S(=O)(=O)c1ccc(Cl)cc1 (stereo not given), the “activity change, negative = inhibition” value was -0.39%. In the case of CC(CCC1(O)OC2CC3C4CCC5CC(O[C@@H]6O[C@H](CO)[C@@H](O)[C@H](O)[C@H]6O[C@@H]6O[C@@H](C)[C@H](O)[C@@H](O)[C@H]6O)C(O)CC5(C)C4CCC3(C)C2C1C)CO[C@@H]1O[C@H](CO)[C@@H](O)[C@H](O)[C@H]1O (stereo not given in full), the “activity change, negative = inhibition” value was 17.5% [at 32.5 µM]. CC(C)(C)OC(=O)N1CCC(OCc2nc(-c3ccncc3)no2)CC1 was tested, and the “activity change, negative = inhibition” value was -1.37%. CC1(C)CC[C@]2(C(=O)O)CC[C@]3(C)C(=CCC4[C@@]5(C)CC[C@H](O[C@@H]6O[C@H](CO)[C@@H](O)[C@H](O)[C@H]6O[C@@H]6O[C@H](CO)[C@@H](O)[C@H](O)[C@H]6O)[C@@](C)(CO)C5CC[C@]43C)[C@@H]2C1 (stereo not given in full) was tested, and the “activity change, negative = inhibition” value was -6.7% [at 32.5 µM]. In the case of C/C=C(/COC(=O)/C(C)=C/C)C(=O)OC(CC)c1ccc(OC)c(OC)c1 (stereo not given), the “activity change, negative = inhibition” value was -20.4%. CC1(C)CCC(C)(C)c2cc(C3(c4ccc(C(=O)O)cc4)OCCO3)ccc21 was tested, and the Potency was 10 µM (active). For CN(C)c1nc(NC2CCC(NC(=O)c3ccc(F)c(F)c3)CC2)nc2ccccc12 (stereo not given), the “activity change, negative = inhibition” value was 200%. For C[C@@H]1CN(Cc2ncccn2)C[C@H]1c1nc2c(cnn2C2CCOCC2)c(=O)[nH]1, the “activity change, negative = inhibition” value was 42%. For CC(C)=CCC[C@](C)(O)[C@H]1CC[C@]2(C)[C@@H]1[C@H](O)CC1[C@@]3(C)CC[C@H](O)C(C)(C)[C@@H]3[C@@H](O[C@@H]3O[C@H](CO)[C@@H](O)[C@H](O)[C@H]3O[C@@H]3O[C@H](CO)[C@@H](O)[C@H](O)[C@H]3O)C[C@]12C (stereo not given in full), the “activity change, negative = inhibition” value was 18.9% [at 32.5 µM]. With O=C(O)COCCN1CCN([C@H](c2ccccc2)c2ccc(Cl)cc2)CC1 the “activity change, negative = inhibition” value was 99.5%. In the case of CCNC(=O)Nc1ccc(-c2nc3c(c(N4CCOC[C@@H]4C)n2)CCN(c2ncccn2)C3)cc1, the “activity change, negative = inhibition” value was -16.8%. With CC#CC(=O)N1CCC[C@H]1c1nc(-c2ccc(C(=O)Nc3ccccn3)cc2)c2c(N)nccn12 the “activity change, negative = inhibition” value was -20% [at 57.1 µM]. For CO[C@H]1C[C@@H]2CC[C@@H](C)[C@@](O)(O2)C(=O)C(=O)N2CCCC[C@H]2C(=O)O[C@H]([C@H](C)C[C@@H]2CC[C@H](n3cnnn3)[C@H](OC)C2)CC(=O)[C@H](C)/C=C(\C)[C@@H](O)[C@@H](OC)C(=O)[C@H](C)C[C@H](C)/C=C/C=C/C=C/1C, the “activity change, negative = inhibition” value was 0% [at 57.1 µM]. With CN(c1ccccc1CNc1nc(Nc2ccc3c(c2)CC(=O)N3)ncc1C(F)(F)F)S(C)(=O)=O the “activity change, negative = inhibition” value was 17.6%. In the case of CC(=O)NC[C@H]1CN(c2ccc(N3CCN(C(=O)CO)CC3)c(F)c2)C(=O)O1, the “activity change, negative = inhibition” value was 38.6%. In the case of COC1/C=C/C(C)(O)C(SCC(N)C(=O)O)CC(=O)OC(C)C(C)CC/C=C/1C (stereo not given), the “activity change, negative = inhibition” value was 2.84% [at 57.1 µM]. With CC1CCCCN1S(=O)(=O)c1ccc(N2CCCC2=O)cc1 (stereo not given) the “activity change, negative = inhibition” value was 9.37%. In the case of COc1c2c(c(CO)c3c1C(=O)OC3)OC1(C)CCC3(O)C(C)(C)OC(=O)CCC3(C)C1C2 (stereo not given), the “activity change, negative = inhibition” value was 13.4% [at 57.1 µM]. In the case of C=C1C(=O)O[C@H]2[C@H]1CC/C(C)=C/CC[C@@]1(C)O[C@@H]21, the “activity change, negative = inhibition” value was 16%. In the case of CC1(C)CC2C(C1)C(C)(O)C13CC1(COC3=O)C2O (stereo not given), the “activity change, negative = inhibition” value was -7.31%. For O=C1NC(=O)C(c2cn(-c3ccccc3)nc2-c2ccc(F)cc2)N1 (stereo not given), the “activity change, negative = inhibition” value was 0%. In the case of COC(=O)C[C@H]1C(C)(C)[C@H](OC(C)=O)C2CC3=C4CC(=O)O[C@@H](c5ccoc5)[C@]4(C)CCC3[C@@]1(C)C2=O (stereo not given in full), the “activity change, negative = inhibition” value was 1.83% [at 57.1 µM]. For C=C(C(=O)O)C1CCC2(C)CCC(O)C(C)(O)C2C1 (stereo not given), the “activity change, negative = inhibition” value was 3.36%. For O=C(NCc1cccc(O)c1)Nc1nc(-c2ccncc2)cs1, the “activity change, negative = inhibition” value was -4.34%. In the case of CC(C)CCC(=O)CC1c2ccccc2C(=O)N1c1ccc2ccc(Cl)nc2n1 (stereo not given), the “activity change, negative = inhibition” value was -15%. In the case of C=C[C@H]1[C@H](O[C@@H]2O[C@H](CO)[C@@H](O)[C@H](O)[C@H]2O)OC=C(C(=O)OC)[C@H]1C/C=C(/C=O)[C@@H]1C(C(=O)OC)=CO[C@@H](O[C@@H]2O[C@H](CO)[C@@H](O)[C@H](O)[C@H]2O)[C@@H]1C=C, the “activity change, negative = inhibition” value was -5.98% [at 32.5 µM]. With CNC(=O)c1ccccc1Nc1nc(Nc2ccc3c(c2OC)CCCC(N2CCN(CCO)CC2)C3)ncc1Cl (stereo not given) the “activity change, negative = inhibition” value was 93.7%. In the case of O=C(CCc1ccccc1)N1CCC(O)(Cn2cnc3cc(Cl)ccc3c2=O)CC1, the “activity change, negative = inhibition” value was 271%. With COC(=O)CC(O)C1OC(c2ccccc2)C(O)C1O (stereo not given) the “activity change, negative = inhibition” value was -9.68%. In the case of CC(C)(C)C(=O)CN1C(=O)[C@H](NC(=O)Nc2cccc(C(=O)O)c2)CN(C2CCCCC2)c2ccccc21, the Potency was 10 µM (active). In the case of CC(C)C(NC(=O)c1ccc2ccccc2n1)C(=O)NC(CC(=O)O)C(=O)COc1c(F)cccc1F (stereo not given), the “activity change, negative = inhibition” value was 39.1%. In the case of C=CC1C(OC2OC(CO)C(O)C(O)C2O)OC=C(C(=O)OC)C1CC1CC(=O)CC(CCc2ccc(O)cc2)O1 (stereo not given), the “activity change, negative = inhibition” value was -16.5% [at 32.5 µM]. CC(=O)NC1C(OC(C)(C)C2CCC3(C)C=C(C4CCC5C4(C)CC(O)C4OC(C(C)(C)O)CCC45C)CCC3O2)OC(CO)C(O)C1O (stereo not given) was tested, and the “activity change, negative = inhibition” value was -13.3% [at 32.5 µM]. With C[C@@H]1[C@H]2[C@H](O[C@@H]3O[C@H](CO)[C@@H](O)[C@H](O)[C@H]3O)OC=C(C(=O)O)[C@H]2C[C@@H]1O the “activity change, negative = inhibition” value was 7.81%. For CN(C)C/C=C/C(=O)Nc1cc2c(Nc3ccc(F)c(Cl)c3)ncnc2cc1OC1CCOC1 (stereo not given), the “activity change, negative = inhibition” value was 97.7%. In the case of C[C@@H]1CN(Cc2ccccc2)C[C@H]1c1nc2c(cnn2C2CCOCC2)c(=O)[nH]1, the “activity change, negative = inhibition” value was 4.39%. In the case of C[C@@H]1O[C@@H](O[C@H]2[C@H](O)[C@@H](O)[C@H](O[C@H]3[C@H](O[C@H]4CC[C@@]5(C)C(=CC[C@@H]6C5CC[C@]5(C)[C@@H]7[C@H](C[C@@H]65)O[C@]5(CC[C@@](C)(CO[C@@H]6O[C@H](CO)[C@@H](O)[C@H](O)[C@H]6O)O5)[C@H]7C)C4)O[C@H](CO)[C@@H](O)[C@@H]3O)O[C@@H]2CO)[C@H](O)[C@H](O)[C@H]1O (stereo not given in full), the “activity change, negative = inhibition” value was 1.14% [at 32.5 µM]. For CC1=CC(=O)CC(C)(C)[C@@]1(O)CC[C@@H](C)O[C@@H]1O[C@H](CO)[C@@H](O)[C@H](O)[C@H]1O, the “activity change, negative = inhibition” value was 1.25%.
